Laboratory results reported in the supplement of paper PMC6555819.

system: VDR:RXRa (NR concentration 270 nM, RXRa partner concentration 90 nM); assay: PBM binding z-score (relative to random genomic background probes); higher = stronger binding; sequences stand for … in GC…GCGATTGACAGCGTAGAATGAAGG
Description: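 Protein-binding microarray (Agilent 4x180K custom design, double-stranded 60-nt probes: 5' GC cap, 34-nt variable region, 24-nt constant primer region; full probe sequence given). Purified or IVT nuclear receptor:RXRα heterodimers (3:1 NR:RXRα, mostly 270:90 nM) or homodimers were incubated for 1 h in PBS with 2% milk and no ligand, then detected with Alexa488 antibodies. Fluorescence from o1-orientation probes (~5 replicates averaged) was converted to z-scores against 500 random hg19 background probes. Variable regions are seed direct-repeat (DR0–DR5) sites, all their single-nucleotide variants and half-site ablations.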

| Sequence | PBM binding z-score |
| --- | --- |
| CCAGACAGGTGAACGGTAACTCAGTCTGGTACGC | -0.205 |
| CTCGAAAGCTCGGTTGAGGTGAGTATACGGATAA | -0.326 |
| CCTTACTGGTCACTCCAGGTTATAGCATCGGAGT | 0.952 |
| ACCGAAAGGTCGAAGGTGAGTATACCCACCCGAA | 2.95 |
| CGAACTAGGTCATCCTGGACAGTGAATACATTGA | 2.56 |
| GCTTACGGGTCAAAGGTTATAGCGTGAATAGAAT | 5.55 |
| CCTGCTAGGTCAGTGGTCAGCTAAAGCAGCTCGC | -0.183 |
| ACTTGCAGGCCAAGGGTCACTCAAGATTAGTCCG | 3.05 |
| ATCTCTCGGTAAAAGTTCAGTGAATCCCGAGGAT | 1.03 |
| GCTTGTAGATCAAGGTTAGGAAAGACTAAGCTAA | -0.45 |
| TAGCCTAGGTAAGATCGGGCCAGTATACGCTATA | -0.645 |
| CCAGACCGGTGAAAGGTAACTCAGTCTGGTACGC | 0.137 |
| ATCTCTAGGTAAGAGTTCAGTGAATCCCGAGGAT | 2.22 |
| CCTAGCAGGTCAATCTGGGTCACTCAAGGCTTGA | 4.94 |
| ATCTCTAGGTAACAAGTTCAGTGAAAGAGAGGAC | 2.13 |
| ATTTCTAGGTAACCAAGTTCAGTGAATGCCGAAC | 4.22 |
| CCTACTGGGCCAAATGTCATTGATTCCAATGCTC | 0.0339 |
| CGTCCAAGGTCAGAGAGTTCAGTGAATGCCGAGT | 7.65 |
| CCTATGAGTTGACCATAAGGGCAACCGAAGCTCG | 0.81 |
| CCTAGCTGGTCAGGAGGTCACACACCGGATATGA | 3.73 |

| Sequence | PBM binding z-score |
| --- | --- |
| CCGAGTAGGTTATGGAGCATTCAGGCAACGGTGA | -0.239 |
| ACAGACAGGTGATGAAGGCAACTCAGGCTATCAT | -0.257 |
| AGAATGAGGTTATCAAAGATCAGGGAAACGCTTG | 1.12 |
| GATACAGGGTCAAGGCCAGAGAACGCGTATTGAT | 3.99 |
| CGTCCAAGGTCTATGCTAGGTCAGTGAAAGCATT | 0.278 |
| CCTGCTAGGTCATGGTCAGCTTATCTACAGTATG | 1.54 |
| ATCTCTAGGTAAAAGTTCAGTGATTCCCGAGGAT | 1.05 |
| GCTCGGAGGACAAGGTCCGAGCTTTGTCCGTAGA | -0.684 |
| ATCTCTAGATAAAAGTTCAGTGAATCCCGAGGAT | 0.828 |
| CCCAGCAGGCCAATCTGGGTCACTCAAGGCTTGA | 0.284 |
| CCTGCTATGTCAATGGTCAGCTAAAGCAGCTCGC | -0.397 |
| TGTCAAAGTTCAAAGGTAAGGTAAGTATCCACAC | 4.95 |
| CCGACTGGGGCAAAGCTTACCATACTCAGTACGA | -0.585 |
| ATCTCTAGGTAAAGTTCAGTTAAAGATCGATAGA | 1.82 |
| CAGCCTAGGTCATGGCCAGTATAGGAGGAACGTT | 1.84 |
| AGAATGAAGTTATACGTAGATCAGGGAAGAAAGT | -0.299 |
| ACTTGCAGGCCAAGTTTGGGTCACTCAAACAAAG | 0.755 |
| TCTATTAGTTGAGTAGGGCAACCGAAACAGCGGA | -0.07 |
| CCTACTCGGCCAAGGTCATTGATCAGTCAAAGCA | 3.51 |
| TGTAGTTGGTCAAAGGTCACACACTCGAAATGCG | 5.19 |
